From PubChem BioAssay come the findings set out here.

The source made the active and inactive calls.

A short description of assay [1]: small molecules captured by biotinylated probe aFSTL3 – biochemical, small-molecule microarray, fluorescence 635/667, stem cell growth factor project, primary screen (AID 1064).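 Also: measures binding of the biotinylated anti-FSTL3 antibody to printed compounds.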 The following applies: higher = more signal.
Assay [2] can be described thus: binders from COS7 lysate, DM2A8 probe, primary screen, torsin A project, cell lysate, small-molecule microarray, fluorescence 635/667 (AID 1065). The following applies: higher = more signal, COS7 lysate expressing mutant human TOR1A.
The nature of assay [3]: small molecules captured by biotinylated probe aFGF2 – biochemical, small-molecule microarray, fluorescence 635/667, stem cell growth factor project, primary screen (AID 1067).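 Also: measures binding of biotinylated aFGF2 protein to printed compounds on slides; z-score merges feature fluorescence and signal-to-noise across triplicate slides.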 The following applies: higher = more signal.
A short description of assay [4]: small molecules captured by biotinylated probe aFGF10 – biochemical, small-molecule microarray, fluorescence 635/667, stem cell growth factor project, primary screen (AID 1071).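 Also: score merges 667 nm spot intensity and signal to noise from triplicate slides.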 The following applies: higher = more signal.
For assay [5], the target named is Neurogenic locus notch homolog protein 2 (Homo sapiens) (UniProt Q04721). The experiment in a line: small molecules binding Notch2 protein – biochemical, small-molecule microarray, 635 nm fluorescence, stem cell growth factors, primary screen (AID 1073). The following applies: higher = more signal.
Chain of Neurogenic locus notch homolog protein 2 (Homo sapiens) (Q04721 whole entry, looked up, canonical isoform): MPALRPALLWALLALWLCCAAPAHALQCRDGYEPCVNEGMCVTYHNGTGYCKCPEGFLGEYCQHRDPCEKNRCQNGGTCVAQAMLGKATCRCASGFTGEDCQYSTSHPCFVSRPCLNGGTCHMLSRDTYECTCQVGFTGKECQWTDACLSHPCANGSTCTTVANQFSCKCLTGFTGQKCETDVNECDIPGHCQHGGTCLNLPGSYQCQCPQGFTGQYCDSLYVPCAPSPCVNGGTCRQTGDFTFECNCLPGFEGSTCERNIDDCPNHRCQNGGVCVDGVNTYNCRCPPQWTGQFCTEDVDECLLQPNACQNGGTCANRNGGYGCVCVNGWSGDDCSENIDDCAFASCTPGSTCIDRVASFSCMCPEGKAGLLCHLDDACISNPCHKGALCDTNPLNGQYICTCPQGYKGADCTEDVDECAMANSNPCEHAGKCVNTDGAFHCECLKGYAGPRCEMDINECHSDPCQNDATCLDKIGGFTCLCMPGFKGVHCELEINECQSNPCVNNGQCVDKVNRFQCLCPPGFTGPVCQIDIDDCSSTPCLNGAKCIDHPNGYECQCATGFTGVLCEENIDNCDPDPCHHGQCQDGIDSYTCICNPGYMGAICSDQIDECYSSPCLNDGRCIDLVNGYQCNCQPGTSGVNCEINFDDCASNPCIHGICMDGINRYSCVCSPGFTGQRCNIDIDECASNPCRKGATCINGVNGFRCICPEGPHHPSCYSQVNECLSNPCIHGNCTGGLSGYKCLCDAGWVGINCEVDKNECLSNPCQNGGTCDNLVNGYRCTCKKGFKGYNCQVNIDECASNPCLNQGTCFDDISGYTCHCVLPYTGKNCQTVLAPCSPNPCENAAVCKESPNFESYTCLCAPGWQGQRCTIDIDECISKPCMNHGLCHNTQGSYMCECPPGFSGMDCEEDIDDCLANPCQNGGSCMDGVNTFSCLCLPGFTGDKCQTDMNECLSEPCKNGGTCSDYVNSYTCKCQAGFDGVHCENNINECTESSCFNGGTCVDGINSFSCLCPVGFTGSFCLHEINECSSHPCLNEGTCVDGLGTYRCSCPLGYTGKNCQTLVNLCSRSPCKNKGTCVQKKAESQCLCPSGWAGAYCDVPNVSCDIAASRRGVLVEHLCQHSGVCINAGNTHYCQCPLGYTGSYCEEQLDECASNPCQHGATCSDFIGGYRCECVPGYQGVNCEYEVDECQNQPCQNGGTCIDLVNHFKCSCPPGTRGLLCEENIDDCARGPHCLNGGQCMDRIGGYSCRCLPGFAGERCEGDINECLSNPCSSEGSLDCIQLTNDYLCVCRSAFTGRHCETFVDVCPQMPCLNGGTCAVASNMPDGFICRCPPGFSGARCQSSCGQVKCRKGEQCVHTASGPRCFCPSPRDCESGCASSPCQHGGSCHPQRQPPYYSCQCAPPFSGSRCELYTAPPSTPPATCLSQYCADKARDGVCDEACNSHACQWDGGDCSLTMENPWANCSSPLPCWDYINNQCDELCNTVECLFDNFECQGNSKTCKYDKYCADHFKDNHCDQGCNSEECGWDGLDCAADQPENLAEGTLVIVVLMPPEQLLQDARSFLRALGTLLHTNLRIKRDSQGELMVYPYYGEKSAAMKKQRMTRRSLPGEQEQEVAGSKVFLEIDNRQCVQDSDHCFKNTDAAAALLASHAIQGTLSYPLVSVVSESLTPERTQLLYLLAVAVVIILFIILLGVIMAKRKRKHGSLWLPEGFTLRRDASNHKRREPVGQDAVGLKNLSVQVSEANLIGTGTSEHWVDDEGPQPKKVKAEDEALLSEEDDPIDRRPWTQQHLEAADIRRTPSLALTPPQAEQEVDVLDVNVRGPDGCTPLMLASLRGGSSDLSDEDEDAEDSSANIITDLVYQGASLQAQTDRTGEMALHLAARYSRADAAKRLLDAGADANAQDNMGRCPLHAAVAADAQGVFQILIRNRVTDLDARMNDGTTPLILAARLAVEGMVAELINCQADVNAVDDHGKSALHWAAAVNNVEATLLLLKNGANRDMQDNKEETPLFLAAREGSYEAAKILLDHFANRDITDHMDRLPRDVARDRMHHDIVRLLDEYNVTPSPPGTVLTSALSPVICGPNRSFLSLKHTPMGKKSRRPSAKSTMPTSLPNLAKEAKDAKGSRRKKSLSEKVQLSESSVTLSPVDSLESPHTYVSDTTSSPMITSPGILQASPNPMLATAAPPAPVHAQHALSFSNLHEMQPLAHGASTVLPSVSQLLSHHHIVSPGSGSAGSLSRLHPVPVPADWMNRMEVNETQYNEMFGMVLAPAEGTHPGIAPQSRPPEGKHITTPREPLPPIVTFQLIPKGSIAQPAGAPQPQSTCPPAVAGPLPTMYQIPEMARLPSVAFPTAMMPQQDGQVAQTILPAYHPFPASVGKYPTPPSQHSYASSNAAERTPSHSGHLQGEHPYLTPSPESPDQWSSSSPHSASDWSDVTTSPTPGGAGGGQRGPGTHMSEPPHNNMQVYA
The target in assay [6] is Pro-neuregulin-1, membrane-bound isoform (Homo sapiens) (UniProt Q02297). The experiment in a line: small molecules binding neuregulin-1 protein – biochemical, small-molecule microarray, fluorescence 635/667, psychiatric disease protein project, primary screen (AID 1075).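 Also: score combines 667 nm spot fluorescence with signal to noise.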 The following applies: NRG1 binding, 635 nm fluorescence, higher = more signal.
Assay [7] deals with Neuregulin-1 EGF-like domain. The experiment in a line: small molecules binding NRG1 EGF domain – biochemical, small-molecule microarray, 635 nm fluorescence, primary screen (AID 1081).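 Also: binding of the protein to compounds printed on small-molecule microarray slides.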 The following applies: higher = more signal.
A short description of assay [8]: FRG1 expression reporter modulators in myotubes – cell-based, C2C12 myotubes, firefly/Renilla luciferase, luminescence, FRG1 inhibition for FSHD, primary screen (AID 1084). The following applies: FRG1 promoter luciferase, higher = more signal, called active from +8 up or from −8 down.
Assay [9] can be described thus: small molecules captured by biotinylated probe aFST – biochemical, small-molecule microarray, fluorescence 635/667, stem cell growth factor project, primary screen (AID 1086).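 Also: score merges 667 nm fluorescence with signal-to-noise of each printed compound spot.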 The following applies: higher = more signal.
Assay [10] in a line: binders of probe aHhip on microarray, primary screen, stem cell growth factor project, biochemical, small-molecule microarray, fluorescence 635/667 (AID 1087).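 Also: score merges spot fluorescence at 667nm with spot signal to noise ratio.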 The following applies: higher = more signal.
For assay [11], the system named is PRMT1 (protein arginine N-methyltransferase 1). The experiment in a line: small molecules binding arginine methyltransferase PRMT1 – biochemical, small-molecule microarray, 635 nm fluorescence, primary screen (AID 1088).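 Also: binding of Prmt1 protein to compounds spotted on small-molecule microarray slides.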 The following applies: higher = more signal.
Assay [12] can be described thus: growth effects on S. cerevisiae YJM789 – YJM789 clinical isolate, OD600, 24 h, basal, primary screen (AID 1089).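 Also: growth of clinical yeast isolate S. cerevisiae YJM 789 seeded 1000 cells per well; test concentration not given here.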 The following applies: higher = more signal, called active from +8 up or from −8 down.
Assay [13] in a line: S. pombe growth modifiers, basal conditions – strain 972, OD600, 24 h, no modulator, primary screen (AID 1090).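 Also: basal condition with compound alone and no growth modifier present; test concentration not given here.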 The following applies: S. pombe 972 growth, higher = more signal, called active from +8 up or from −8 down.
Assay [14] in a line: budding yeast growth modifiers under rapamycin – strain BY4716, OD600, 96 h, primary screen (AID 1091). Also: test concentration not given here. The following applies: S. cerevisiae BY4716 + rapamycin, higher = more signal, called active from +8 up or from −8 down.
In assay [15] the target is Torsin-1A-interacting protein 2 (Homo sapiens) (UniProt Q8NFQ8). The experiment in a line: small molecules binding lysate-expressed LULL1 – cell lysate, human LULL1 lysate, 635/667 nm fluorescence, primary screen (AID 1092).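 Also: probe is lysate of COS7 cells overexpressing human LULL1; score merges per-feature 667 nm fluorescence with signal-to-noise.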 The following applies: small-molecule microarray, hLULL1 lysate binding, 635 nm fluorescence; higher = more signal.
Assay [16] can be described thus: optical density change of DRC41 E. coli – strain DRC41, OD650, 24 h, E. coli filamentation project, primary screen (AID 1093).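 Also: MC1000 strain lacking acrAB efflux and sulA so SOS filamentation is blocked; test concentration not given here.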 The following applies: E. coli DRC41 growth, higher = more signal, called active from +8 up or from −8 down.
Assay [17] is described as follows: probe aLefty2 binding to arrayed compounds – biochemical, biotinylated probe, 635/667 nm fluorescence, primary screen (AID 1094).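 Also: score merges spot fluorescence near 667 nm with spot signal-to-noise ratio.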 The following applies: small-molecule microarray, higher = more signal.
For assay [18], the system named is Noggin (protein binding on small-molecule microarray). The experiment in a line: small molecules binding Noggin protein – biochemical, 635/667 nm fluorescence, primary screen (AID 1095).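 Also: score merges 667 nm feature fluorescence with signal to noise over triplicate slides.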 The following applies: 635 nm fluorescence, higher = more signal.
Assay [19] deals with Neurogenic locus notch homolog protein 3 (Homo sapiens) (UniProt Q9UM47). The experiment in a line: small molecules binding NOTCH3 protein – biochemical, 635/667 nm fluorescence, primary screen (AID 1096). The following applies: small-molecule microarray, 635 nm fluorescence, higher = more signal.
Chain of Neurogenic locus notch homolog protein 3 (Homo sapiens) (Q9UM47 whole entry, looked up): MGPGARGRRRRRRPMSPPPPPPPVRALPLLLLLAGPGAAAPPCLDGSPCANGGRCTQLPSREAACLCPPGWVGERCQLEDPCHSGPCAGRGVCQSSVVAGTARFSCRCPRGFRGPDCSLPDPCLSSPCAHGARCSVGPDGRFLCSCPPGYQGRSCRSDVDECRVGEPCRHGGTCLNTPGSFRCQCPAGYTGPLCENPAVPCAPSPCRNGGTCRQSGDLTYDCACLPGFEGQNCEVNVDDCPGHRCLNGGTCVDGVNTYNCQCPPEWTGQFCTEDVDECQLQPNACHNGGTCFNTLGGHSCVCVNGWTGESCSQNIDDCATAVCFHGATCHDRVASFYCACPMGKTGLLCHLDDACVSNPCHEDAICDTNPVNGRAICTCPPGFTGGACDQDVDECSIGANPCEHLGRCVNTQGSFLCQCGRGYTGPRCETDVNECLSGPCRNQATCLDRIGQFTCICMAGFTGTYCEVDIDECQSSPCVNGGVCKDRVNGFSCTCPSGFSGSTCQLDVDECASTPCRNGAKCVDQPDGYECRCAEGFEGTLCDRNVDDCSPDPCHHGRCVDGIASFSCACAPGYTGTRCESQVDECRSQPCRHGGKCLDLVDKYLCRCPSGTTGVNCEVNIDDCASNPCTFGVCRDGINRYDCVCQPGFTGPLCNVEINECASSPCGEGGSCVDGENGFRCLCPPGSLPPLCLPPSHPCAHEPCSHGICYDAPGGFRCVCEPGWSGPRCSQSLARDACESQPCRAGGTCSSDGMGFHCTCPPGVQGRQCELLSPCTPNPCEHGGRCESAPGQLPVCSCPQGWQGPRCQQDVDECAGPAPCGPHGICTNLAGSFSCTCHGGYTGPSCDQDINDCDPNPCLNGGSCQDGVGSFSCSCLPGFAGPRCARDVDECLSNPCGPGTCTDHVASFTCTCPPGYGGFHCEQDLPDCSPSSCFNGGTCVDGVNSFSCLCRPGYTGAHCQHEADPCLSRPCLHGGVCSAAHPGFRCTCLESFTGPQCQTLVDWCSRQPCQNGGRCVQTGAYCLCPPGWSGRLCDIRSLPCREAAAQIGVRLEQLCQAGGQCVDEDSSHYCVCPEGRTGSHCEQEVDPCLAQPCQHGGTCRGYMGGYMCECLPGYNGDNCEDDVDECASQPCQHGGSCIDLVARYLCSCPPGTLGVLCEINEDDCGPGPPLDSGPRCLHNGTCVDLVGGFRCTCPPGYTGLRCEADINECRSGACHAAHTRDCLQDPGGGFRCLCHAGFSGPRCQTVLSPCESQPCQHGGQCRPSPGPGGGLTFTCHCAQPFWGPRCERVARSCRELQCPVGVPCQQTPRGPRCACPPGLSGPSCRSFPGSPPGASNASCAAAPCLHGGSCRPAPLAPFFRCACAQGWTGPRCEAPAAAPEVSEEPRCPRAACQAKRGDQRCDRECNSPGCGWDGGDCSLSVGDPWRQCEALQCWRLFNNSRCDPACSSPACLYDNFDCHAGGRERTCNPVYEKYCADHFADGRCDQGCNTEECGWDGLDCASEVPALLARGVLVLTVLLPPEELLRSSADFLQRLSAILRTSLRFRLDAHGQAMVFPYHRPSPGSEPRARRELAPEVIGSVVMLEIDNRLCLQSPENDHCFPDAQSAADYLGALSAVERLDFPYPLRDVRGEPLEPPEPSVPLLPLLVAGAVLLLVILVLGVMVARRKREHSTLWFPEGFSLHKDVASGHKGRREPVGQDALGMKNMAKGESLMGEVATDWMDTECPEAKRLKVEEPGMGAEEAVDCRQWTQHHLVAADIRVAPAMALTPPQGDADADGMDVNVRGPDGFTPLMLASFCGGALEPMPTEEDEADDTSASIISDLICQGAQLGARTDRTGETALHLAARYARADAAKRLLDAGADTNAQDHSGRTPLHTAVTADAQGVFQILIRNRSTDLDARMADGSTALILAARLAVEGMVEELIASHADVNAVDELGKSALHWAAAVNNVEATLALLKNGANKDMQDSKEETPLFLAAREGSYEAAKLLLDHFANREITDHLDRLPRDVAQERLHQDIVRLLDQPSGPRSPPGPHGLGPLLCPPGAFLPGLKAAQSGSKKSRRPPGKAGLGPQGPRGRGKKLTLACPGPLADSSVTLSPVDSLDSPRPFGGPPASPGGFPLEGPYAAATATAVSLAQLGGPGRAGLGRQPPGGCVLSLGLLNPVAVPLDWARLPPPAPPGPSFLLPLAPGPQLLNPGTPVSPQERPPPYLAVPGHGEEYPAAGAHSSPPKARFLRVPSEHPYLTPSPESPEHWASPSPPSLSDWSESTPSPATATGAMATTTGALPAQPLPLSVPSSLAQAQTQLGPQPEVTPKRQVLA
Assay [20] in a line: probe aEGFR binding to arrayed compounds – biochemical, biotinylated probe, 635/667 nm fluorescence, primary screen (AID 1097).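 Also: probe is a biotinylated anti-EGFR antibody binding compounds printed on slides; score combines fluorescence near 667 nm and signal to noise of each spot.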 The following applies: small-molecule microarray, higher = more signal.

As to `COCCOC(=O)N1C(=O)[C@@]2(c3cc(C#CC4=CCCCC4)ccc31)[C@H](C(N)=O)[C@H]1C(=O)O[C@H](c3ccccc3)[C@H](c3ccccc3)N1[C@@H]2c1ccc(O)cc1`, the composite z-score in assay [1] was -0.0926; in assay [2] it was 0.368; in [3], 0.0122; in assay [4], 0.683; in assay [5], 1.28; in assay [6], 0.758. In addition, the composite z-score in assay [7] was found to be 1.11; in assay [9], 0.416; in assay [10], 0.0623; in [11] it was 1.55; in assay [15], 3.06; in assay [17], 0.725. Further, the values for the composite z-score in assay [18], in assay [19] and in assay [20] were 0.735, 1.13 and 0.0038, respectively. Also, the z-score in assay [8] is -0.95 (inactive); in assay [12], -1.59 (inactive); in assay [13], -0.638 (inactive); in assay [14], 0.0591 (inactive); in assay [16], 0.573 (inactive).

With `C=CCNC(=O)[C@H]1[C@@H]2C(=O)O[C@@H](c3ccccc3)[C@@H](c3ccccc3)N2[C@@H](c2ccc(O)cc2)[C@]12C(=O)Nc1ccc(C#CCCO)cc12`, the composite z-score in assay [1] was -0.107; in assay [2] it was -1.51; in [3], -0.122; in assay [4], -0.0819; in [5] it was -0.697; in assay [6] it was 1.01. Moreover, the composite z-score in assay [7] is 0.732; in assay [9], 0.33; in [10], -0.0994; in assay [11] it was 0.586; in assay [15], 1.97; in assay [17], -0.0915. In addition, the composite z-score is -0.325 in assay [18], -0.356 in [19] and -0.201 in assay [20]. Further, the z-score in [8] was -3.71 (inactive); in assay [12] it was 1.35 (inactive); in [13] it was 1.84 (inactive); in [14] it was 1.13 (inactive); in [16] it was 0.515 (inactive).

For `C#CCOc1ccc(C[C@@H](C(=O)OC)N(CC#C)[C@@H](/C=C/C2CC2)[C@H](O)Cc2ccccc2)cc1`, the composite z-score is 0.282 in [1]; -1 in [2]; -0.198 in [3]; -0.207 in assay [4]; -1.12 in assay [5]; -0.294 in assay [6]. In addition, the composite z-score in assay [7] was -0.0146; in assay [9] it was -0.353; in assay [10], -0.0994; in assay [11] it was -0.828; in assay [15], -0.361; in [17], -0.0561. Moreover, the results for the composite z-score in assay [18], in assay [19] and in assay [20] were -0.446, -0.384 and -0.312, respectively. The z-score in assay [8] is -4.34 (inactive); in assay [12], 0.591 (inactive); in [13], 0.027 (inactive); in assay [14], 1.29 (inactive); in assay [16], -0.914 (inactive).

On to `COc1ccc(NC(=O)O[C@H]2[C@H](OC(=O)c3cc4ccccc4[nH]3)[C@@H](OC(=O)c3cc4ccccc4[nH]3)[C@@H](OC)O[C@@H]2CO)cc1`, for which the composite z-score in assay [1] is -0.147; in [2], 0.0444; in assay [3], 0.0014; in assay [4], 0.528; in assay [5], 0.23; in [6] it was 0.765. The composite z-score in [7] is 0.543; in [9], 0.0417; in [10], 0.21; in [11], 0.496; in assay [15] it was 1.54; in [17] it was -0.007. For the same compound, the composite z-score was 0.21 in assay [18], 0.475 in assay [19] and -0.0409 in assay [20]. Besides, the z-score in assay [8] is 2.22 (inactive); in [12] it was -1.68 (inactive); in assay [13], -0.519 (inactive); in [14], 0.611 (inactive); in assay [16], 0.593 (inactive).

In the case of `O=C1C2C=CC(C(O)c3c(F)cccc3Cl)N(Nc3ccccc3F)C2C(=O)N1c1ccccc1` (stereo not given), the composite z-score was found to be 0.472 in assay [1]; 0.374 in assay [2]; 0.11 in [3]; 0.574 in [4]; 1.65 in [5]; 1.37 in [6]. Besides, the composite z-score is 1.15 in assay [7]; 1.04 in [9]; 0.113 in assay [10]; 0.0998 in assay [11]; 2.98 in assay [15]; 0.17 in [17]. Moreover, the composite z-score worked out at 0.0424 in assay [18], 1.05 in [19] and 0.196 in assay [20]. Besides, the z-score in assay [8] is -3.2 (inactive); in [12], 0.232 (inactive); in assay [13], 1.03 (inactive); in assay [14], 0.722 (inactive); in assay [16] it was -0.744 (inactive).
